± gives the standard deviation.

The test deals with EfPiwi piRISC loaded with L1MC piRNA (26 nt). In words: pre-steady-state target cleavage rate (min^-1); auxiliary factor: 500 nM Ephydatia muelleri Gtsf1; guide: L1MC piRNA 5'p-UAACUAAAUACUAUGCAAGCUGUAGG; MIWI and MILI are mouse PIWI proteins and EfPiwi is from a freshwater sponge; tags in brackets are library labels; higher = faster piRNA-guided slicing of the target. Summed up:
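The method was Cleave-'n-Seq, in which uncleaved targets from a transcribed, DNA-blocked target RNA library were sequenced after exposure to active affinity-purified piRISC carrying one synthetic guide, with or without GTSF1 partner protein. Reactions contained 0.1 nM library, 1 nM piRISC and, where present, 500 nM GTSF1 in HEPES–potassium acetate buffer at 33 °C for 0–8 or 0–960 min. Reads were normalised to depth and to weakly complementary targets, three trials were pooled, and k3 was capped at 0.0001 min^-1. The pre-steady-state cleavage rate came from a burst-and-steady-state fit.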
Turning to UCCUGGUACAGCUUGGCAUAGUAUUUAGUUA, the “pre-steady-state target cleavage rate” value was found to be 0.05 ± 0.016.

With “UCCUGGAUCAGCUUGCAUAGUAUUUAGUUC [g2:g22:cont:t1C]”, the “pre-steady-state target cleavage rate” value was found to be 0.0501 ± 0.011.

With UCCUGGAUCAGCUUGAAUAGUAUUUAGUUA, the “pre-steady-state target cleavage rate” value worked out at 0.0605 ± 0.015.

With UCCUGCUACAGCUUGACAUAGUAUUUAGUUA, the “pre-steady-state target cleavage rate” value was 0.00916 ± 0.0026.

In the case of “UCCUGGAUGUCGAAGCAUAGUAUUUAGUUA [g2:g16:cont:t1A]”, the “pre-steady-state target cleavage rate” value is 0.00352 ± 0.002.

Take UCCUGCUUGAGCUUGCAUAGUAUUUAGUUA: the “pre-steady-state target cleavage rate” value came to 0.00861 ± 0.0024.

As to UCCUCCAACAGCUUGCAUAGUAUUUAGAUA, the “pre-steady-state target cleavage rate” value was 0.0051 ± 0.0023.

UCCUGGAUGUCCUGCAUAGUAUUUAGUUA: the “pre-steady-state target cleavage rate” value is 0.00358 ± 0.0026.

With UCCUGGAUGCGCUUGCAUAGUAUUUAGUUA, the “pre-steady-state target cleavage rate” value was found to be 0.0286 ± 0.0065.

Regarding UCCUGCAACAGCUUGCAUAGUAUUUAGUAA, the “pre-steady-state target cleavage rate” value came to 0.00572 ± 0.0023.

In the case of UCCUGCUACUCCUUGCAUAGUAUUUAGUUA, the “pre-steady-state target cleavage rate” value turned out to be 0.0106 ± 0.004.

Take UCCUGGAUGUCGUAGCAUAGUAUUUAGUUA: the “pre-steady-state target cleavage rate” value was 0.00385 ± 0.0025.

With UCCUGCUACAGCUUGCACAGUAUUUAGUUA, the “pre-steady-state target cleavage rate” value was 0.0133 ± 0.0041.

For the sequence UCCUCCUACAGCUUGGAUUGUAUUUAGUUA, the “pre-steady-state target cleavage rate” value is 0.0225 ± 0.0082.

For UCCUGCUACAGCUUGCAUAGUAAUUAGUUA, the “pre-steady-state target cleavage rate” value was 0.0061 ± 0.0022.

Take UCCUCCUACAGCUAGCAUAGUAUAUAGUUA: the “pre-steady-state target cleavage rate” value was determined as 0.00495 ± 0.0026.

UCCUGGAACAGCAUGCAUAGUAUAUAGUUA: the “pre-steady-state target cleavage rate” value was 0.0106 ± 0.005.

Regarding UCCUGGAUCAGCUAGCAUAGUAUUAAGUUA, the “pre-steady-state target cleavage rate” value came out at 0.00318 ± 0.002.

For the sequence UCCUGCUACAGCUAGCAUUGUAUUUAGUUA, the “pre-steady-state target cleavage rate” value is 0.00762 ± 0.0028.

In the case of UCCUCGUACAGCUUGCAAAGUAUUUAGUUA, the “pre-steady-state target cleavage rate” value came to 0.143 ± 0.032.

UCCUGGAACAGCUUGGAUAGUAAUUAGUUA: the “pre-steady-state target cleavage rate” value is 0.00719 ± 0.0026.

In the case of UCCUGGUACACCUAGCAUAGUAUUUAGUUA, the “pre-steady-state target cleavage rate” value stood at 0.00319 ± 0.0029.

As for UCCUGGAUGUGCUUGCAUAGUAUUUAGGUUA, the “pre-steady-state target cleavage rate” value turned out to be 0.00262 ± 0.0021.

Take UCCUCCUACAGCUUGCAUAGUAUUUACGUUA: the “pre-steady-state target cleavage rate” value was determined as 0.00783 ± 0.0029.

On to UCCUCCUACACCUUGGAUAGUAUUUAGUUA, for which the “pre-steady-state target cleavage rate” value came out at 0.00658 ± 0.0029.

With UCCUGGUACUGCUUGCUUAGUAUUUAGUUA, the “pre-steady-state target cleavage rate” value stood at 0.00909 ± 0.0033.

For the sequence UCCUGGAACAGCUUGCAUAGUGUUUAGUUA, the “pre-steady-state target cleavage rate” value came out at 0.0084 ± 0.0024.

On to UCCUGCUACAGCUUGCAUAGUUUUUAGUUA, for which the “pre-steady-state target cleavage rate” value was 0.00538 ± 0.0021.

As to UCCUGGUACAGAUUGCAUAGUAUUUAGUUA, the “pre-steady-state target cleavage rate” value worked out at 0.0131 ± 0.0038.

On to UCCUGGAUGUGACUUGCAUAGUAUUUAGUUA, for which the “pre-steady-state target cleavage rate” value stood at 0.00497 ± 0.0028.

For the sequence UCCUGCUAGAGCUUGCAUAGUAUUUUGUUA, the “pre-steady-state target cleavage rate” value turned out to be 0.00421 ± 0.0016.

Turning to UCCUGGUUCAGCUUGCAUAGUAAUUAGUUA, the “pre-steady-state target cleavage rate” value stood at 0.0107 ± 0.0037.

For UCCUGGAUCAGCGUGCAUAGUAUUUAGUUA, the “pre-steady-state target cleavage rate” value is 0.0619 ± 0.012.

Regarding UCCUCCUACUAGCUUGCAUAGUAUUUAGUUA, the “pre-steady-state target cleavage rate” value stood at 0.127 ± 0.035.

Turning to UCCUCCAACAGCUUGCAUAGUAUAUAGUUA, the “pre-steady-state target cleavage rate” value stood at 0.00628 ± 0.0027.

Regarding UCCUGGAUCAGCUUGGCAUAGUAUUUAGUUA, the “pre-steady-state target cleavage rate” value amounted to 0.0127 ± 0.0034.

For the sequence UCCUGGUACAGCUUGCAUAGUAUUUAGAUUA, the “pre-steady-state target cleavage rate” value was found to be 0.00491 ± 0.0025.

On to UCCUCCUACAGCUUGCAUAGUAUUUAGUCA, for which the “pre-steady-state target cleavage rate” value came out at 0.00693 ± 0.003.

Turning to UCCUCCUACAGCUUGCAUAGUGAUUUAGUUA, the “pre-steady-state target cleavage rate” value came out at 0.00415 ± 0.0025.

In the case of UCCUGGUACAGGUUGCAUUGUAUUUAGUUA, the “pre-steady-state target cleavage rate” value was determined as 0.0047 ± 0.0018.

Source of the values: the supplement of paper PMC10338343.
